Laboratory results taken from the supplement of paper PMC11732987, “Enantioselective OTUD7B fragment discovery through chemoproteomics screening and high-throughput optimisation” (Communications Chemistry, 2025).
A number with no mark means an inactive call.

The molecules below were run against COPS5 (UniProt Q92905) (assay: log2 ratio of Biotin-Ahx-Ub-VS probe labelling (fragment/DMSO); higher = less target engagement (more negative = stronger competition), active = hit call of the paper (q ≤ 0.05, log2 ratio ≤ -1)). Conditions: compound concentration: 200 uM; treatment time: 3 h.
COPS5, sequence (Q92905 whole entry, looked up, the tested form may be a part): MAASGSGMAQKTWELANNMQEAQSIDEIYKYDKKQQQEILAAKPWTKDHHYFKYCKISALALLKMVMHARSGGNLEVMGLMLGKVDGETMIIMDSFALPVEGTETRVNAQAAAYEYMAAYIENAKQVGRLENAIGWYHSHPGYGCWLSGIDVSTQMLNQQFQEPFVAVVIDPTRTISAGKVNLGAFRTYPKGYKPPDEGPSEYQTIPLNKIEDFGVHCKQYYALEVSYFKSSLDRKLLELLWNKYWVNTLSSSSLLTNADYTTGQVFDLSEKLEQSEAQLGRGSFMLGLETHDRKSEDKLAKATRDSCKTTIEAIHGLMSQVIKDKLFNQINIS
Protocol: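 Competitive ABPP in HEK293T cell lysate. Lysates were treated with each chloroacetamide fragment at 200 µM for 3 h, then with Biotin-Ahx-Ub-VS (0.5 µM, 1 h), NeutrAvidin-enriched and analysed by diaPASEF LC-MS/MS. Protein LFQ was median-normalised; average log2 ratio is fragment/DMSO from an unpaired t-test (n=3 treated, n=44 DMSO). Hits: q ≤ 0.05, log2 ratio ≤ -1, unique peptides ≥ 2.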

Compared with `N#Cc1ccc(Cl)cc1NC(=O)CCl`, `COc1ccc(Cl)cc1NC(=O)CCl` is lower in “log2 ratio of Biotin-Ahx-Ub-VS probe labelling” value (from here on “log2 ratio”): 0.289 for the first, -0.0284 for the second.

`O=C(CCl)NCc1ccc(Cl)cc1` and `O=C(CCl)Nc1cc(Cl)ccc1C(=O)O` are within 0.2 log units of each other in “log2 ratio” value: -0.152 for the first, 0.0271 for the second.

`CCN(C(=O)CCl)C1CCCCC1` and `O=C(CCl)N(Cc1ccsc1)C1CC1` are within 0.2 log units of each other in “log2 ratio” value: 0.0876 for the first, 0.054 for the second.

Compared with `O=C(CCl)N1CCOCC1C1CC1` (stereo not given), `O=C(CCl)N1CCCC2CCCCC21` (stereo not given) is lower in “log2 ratio” value: 0.143 for the first, -0.175 for the second.

`O=C(CCl)N1CCC2(CCC(O)CC2)CC1` and `O=C(CCl)N1CCOC2(CCC2)C1` are within 0.2 log units of each other in “log2 ratio” value: 0.318 for the first, 0.247 for the second.

`O=C(CCl)N[C@H]1CCS(=O)(=O)c2ccccc21` and `Cc1ccc(N2CCC(NC(=O)CCl)C2=O)cc1` (stereo not given) are within 0.2 log units of each other in “log2 ratio” value: -0.0992 for the first, -0.0995 for the second.

`Cl.O=C(CCl)NC1(c2ncccn2)CCC1` and `Cl.Cn1ncc2c1CCCC2NC(=O)CCl` (stereo not given) are within 0.2 log units of each other in “log2 ratio” value: 0.0888 for the first, -0.0371 for the second.

Going from `COc1cc(Cl)c(C)cc1NC(=O)CCl` to `Cc1cccc(NC(=O)CCl)c1C`, the “log2 ratio” value falls from -0.0677 to -0.347.

First: CCc1c[nH]c(CNC(=O)CCl)n1.Cl
Second: Cc1cnc2[nH]cc(CCNC(=O)CCl)c2c1
The “log2 ratio” value of the first is lower: -0.182 for the first, 0.199 for the second.

First: O=C(CCl)Nc1nnc(CC(F)(F)F)o1
Second: CCCn1nccc1NC(=O)CCl
The “log2 ratio” value of the first is higher: 0.149 for the first, -0.308 for the second.

First: Cc1cccn2cc(CCNC(=O)CCl)nc12.Cl
Second: Cc1cc(NC(=O)CCl)n(-c2ccccc2)n1
The “log2 ratio” value of the first is lower: -0.284 for the first, -0.0499 for the second.

`Cl.O=C(CCl)N[C@H]1C[C@@H](n2cccn2)C1` and `O=C(CCl)N[C@H]1CC[C@@H](CO)CC1` are within 0.2 log units of each other in “log2 ratio” value: -0.0476 for the first, 0.0798 for the second.

`O=C(CCl)NCc1noc(C2CC2)n1` and `CC1CCc2onc(CNC(=O)CCl)c2C1` (stereo not given) are within 0.2 log units of each other in “log2 ratio” value: 0.133 for the first, 0.0922 for the second.

`CCN1C(=O)C2CN(C(=O)CCl)CCN2C1=O` (stereo not given) and `Cl.O=C(CN1CCN(C(=O)CCl)CC1)Nc1ccc(F)cc1` are within 0.2 log units of each other in “log2 ratio” value: -0.0909 for the first, 0.0025 for the second.

Going from `COc1ccc(CN(C)C(=O)CCl)cc1` to `COc1ccccc1C(C)NC(=O)CCl` (stereo not given), the “log2 ratio” value rises from -0.0998 to 0.247.

First: Cc1ccc(N(C(=O)CCl)C2C=CS(=O)(=O)C2)cc1 (stereo not given)
Second: O=C(CCl)NC(Cn1ccccc1=O)c1ccccc1 (stereo not given)
The “log2 ratio” value of the first is lower: -0.235 for the first, 0.168 for the second.

`C[C@@H](NC(=O)CCl)c1cccc(C#N)c1` and `C#Cc1cccc(NC(=O)CCl)c1` are within 0.2 log units of each other in “log2 ratio” value: -0.193 for the first, -0.274 for the second.

`Cl.O=C(CCl)N1CC(c2ccc(Br)cn2)C1` and `O=C(CCl)N1CCOC(c2cccc(F)c2)C1` (stereo not given) are within 0.2 log units of each other in “log2 ratio” value: -0.0867 for the first, -0.0425 for the second.

Going from `O=C(CCl)N1CCC(=C(F)CO)C1` to `O=C(CCl)N1CCCC1c1ccsc1` (stereo not given), the “log2 ratio” value rises from -0.253 to -0.0486.

Going from `O=C(CCl)N1CCC(c2noc3cc(F)ccc23)CC1` to `COc1ccc(C2CCCN2C(=O)CCl)c(OC)c1` (stereo not given), the “log2 ratio” value falls from 0.00234 to -0.524.
